Assay results as given in paper PMC4336329 (PLoS ONE, 2015).
The whole screen tested about 310,000 compounds, of which about 2,200 (0.71%) showed an effect of 50% or more. The effect is printed as a negative number. Many of the other results were omitted from the sample, so strong results are more common in it than they were.

Each molecule was assayed against human ether-à-go-go-related gene (hERG) potassium channel (human, UniProt Q12809) (assay: primary screen, population patch clamp on CHO cells stably expressing hERG; higher = less effect of the substance).
Sequence of human ether-à-go-go-related gene (hERG) potassium channel (Q12809 whole entry, looked up): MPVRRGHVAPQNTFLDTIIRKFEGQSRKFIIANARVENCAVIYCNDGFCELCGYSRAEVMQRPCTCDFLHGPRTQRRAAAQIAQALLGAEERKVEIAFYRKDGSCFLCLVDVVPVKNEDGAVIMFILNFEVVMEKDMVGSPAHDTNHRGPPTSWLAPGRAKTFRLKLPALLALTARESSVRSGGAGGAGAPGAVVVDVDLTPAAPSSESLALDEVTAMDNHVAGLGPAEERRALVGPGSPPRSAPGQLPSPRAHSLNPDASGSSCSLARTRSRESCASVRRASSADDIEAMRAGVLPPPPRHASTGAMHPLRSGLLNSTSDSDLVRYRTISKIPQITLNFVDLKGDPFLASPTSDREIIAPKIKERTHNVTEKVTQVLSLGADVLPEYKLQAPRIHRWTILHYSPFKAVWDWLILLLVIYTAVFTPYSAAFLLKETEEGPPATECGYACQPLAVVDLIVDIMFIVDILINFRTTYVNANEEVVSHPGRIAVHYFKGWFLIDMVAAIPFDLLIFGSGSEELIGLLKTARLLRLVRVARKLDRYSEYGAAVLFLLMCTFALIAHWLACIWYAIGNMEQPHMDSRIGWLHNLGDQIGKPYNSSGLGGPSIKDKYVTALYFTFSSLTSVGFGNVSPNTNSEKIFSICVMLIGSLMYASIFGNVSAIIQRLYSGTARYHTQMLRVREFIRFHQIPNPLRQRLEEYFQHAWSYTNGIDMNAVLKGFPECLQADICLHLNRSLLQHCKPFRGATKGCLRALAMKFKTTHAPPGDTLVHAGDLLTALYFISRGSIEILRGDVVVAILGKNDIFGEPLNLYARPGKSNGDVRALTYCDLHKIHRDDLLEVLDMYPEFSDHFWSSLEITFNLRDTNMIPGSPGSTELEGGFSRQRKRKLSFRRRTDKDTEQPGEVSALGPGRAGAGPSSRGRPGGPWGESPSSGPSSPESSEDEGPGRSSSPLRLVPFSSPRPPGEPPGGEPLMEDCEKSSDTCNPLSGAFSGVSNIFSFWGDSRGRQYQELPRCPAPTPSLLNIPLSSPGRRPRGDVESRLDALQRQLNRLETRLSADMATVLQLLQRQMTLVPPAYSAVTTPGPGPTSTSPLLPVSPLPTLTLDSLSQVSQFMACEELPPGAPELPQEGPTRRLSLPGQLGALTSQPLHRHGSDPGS
Experimental: Briefly, Chinese hamster ovary (CHO) cells stably expressing the hERG channel were dislodged from tissue culture flasks and dispensed into PPC plates. […] During the recording, background leak currents were estimated by a 100 ms step to -80 mV from an initial holding potential of -70 mV and subtracted from the subsequent current measurement. The campaign was conducted in two phases using slight differences in recording protocol. In the first phase, the initial voltage pulse used a 100 ms step to -30 mV from a holding potential of -70 mV, a 2 s conditioning step to +25 mV, and a 2 s test step to -30 mV. During the second phase of the screen, the potential during the conditioning step was raised to +45 mV. In both phases of the campaign, a secondary voltage pulse was applied using the same parameters as the second phase initial pulse. The initial and secondary pulses were applied in the absence of compound, and upon application of 1 μM and 10 μM test concentrations. Small molecule effects on hERG current density were quantified by […].

SMILES	hERG current change (%, negative = inhibition) at 1uM [%]
Cc1ccc(S(=O)(=O)NCC2CCC(C(=O)NCCCN3CCCC3=O)CC2)cc1 (stereo not shown)	11.2
Cc1ccc(Cl)cc1N1CCN(C(=O)CNC(=O)c2ccc(Br)o2)CC1	4.64
COc1cccc(OC)c1NC(=O)C1CCCN1C(=O)NCc1ccccc1 (stereo not shown)	3.69
O=C(O)C1CCCN1c1nc(-c2ccc(Cl)c(Cl)c2)cc(C(F)(F)F)n1 (stereo not shown)	7.97
CN1CCN(CC(=O)Nc2ccc([N+](=O)[O-])cc2C(=O)c2ccccc2)CC1	-91.5
O=C(Nc1ccccc1N1CCCC1)c1ccc([N+](=O)[O-])o1	1.03
CCc1cccc(C)c1NC(=O)CC1Oc2ccc(C)cc2NC1=O (stereo not shown)	11.9
CC(C)(C)c1ccc(CN2C(=O)c3ccccc3S2(=O)=O)cc1	15.7
O=[N+]([O-])c1ccccc1S(=O)(=O)N(CC(O)CN1CCCCC1)c1ccccc1 (stereo not shown)	2.79
O=C(Nc1ccnn1C1CCN(Cc2ccc(OC(F)F)cc2)CC1)C1CCCC1	-81.5
COc1ccc(CCN(C)C/C=C/c2ccccc2)cc1OC	-43.3
O=C(NCc1ccco1)/C(=C/c1ccc([N+](=O)[O-])cc1)NC(=O)c1ccco1	-50.4
O=C(CCN1CCCCC1)Nc1ccc(Cl)cc1C(=O)c1ccccc1	-42.9
COc1ccc([N+](=O)[O-])cc1NC(=O)CSCc1ccccc1	13.5
CCOC(=O)C1CCN(CC(O)COCc2ccc3c(c2)OCO3)CC1.Cl (stereo not shown)	1.96
Cc1cc2c(cc1C)N(Cc1ccc(Cl)cc1)C1=NCCCN12	-28.4
CCCCN(CC)CCCNC(=O)c1cn(CC)c2ccc(S(=O)(=O)N3CCc4ccccc4C3)cc2c1=O	-71.9
CN(C)c1ccc(CNc2nc(-c3ccccc3)nn2S(C)(=O)=O)cc1	14.6
COc1ccc2c(c1)N1CCN=C1N2C.Cl	5.26
Cc1ccc(NCc2nnc(SCc3ccc(C#N)cc3)n2Cc2ccco2)c(C)c1	-54.9
OCC1(Cc2ccc(F)cc2F)CCCN(Cc2ccc(Cl)cc2)C1 (stereo not shown)	-15
O=C(Nc1ccnn1C1CCN(Cc2ccc(Cl)cc2)CC1)C1CCCC1	-37.2

SMILES	hERG current change (%, negative = inhibition) at 1uM [%]
Cc1cc(C)c(CN2CCC(n3nccc3NC(=O)C3CCCC3)CC2)cc1C	-26.4
Cc1ccc(CN2C3=NCCCN3c3ccccc32)cc1.Cl	-29.6
CN1C(CC(=O)c2ccccc2)CCCC1CC(O)c1ccccc1 (stereo not shown)	-55.2
CC(=O)Nc1ccc(SC[C@H](c2ccccc2)N2CCN(CCc3ccccc3)CCC2=O)cc1	-56
COc1cc(S(=O)(=O)N2CCOCC2)ccc1NC(=O)c1cc2c(s1)CCC2	3.78
O=C(c1cccc(C(F)(F)F)c1)N1CCN(CCc2ccccc2)CC1	1.81
CC(C)c1csc(CN2CCN(Cc3ccc(F)c(F)c3)C(CCO)C2)n1 (stereo not shown)	2.23
COc1ccc(CCN(C)Cc2ccc(F)cc2F)cc1OC	-2.08
Cn1c(NC(=O)c2cc(-c3ccc4c(c3)OCO4)nc3ccccc23)cc(=O)n(C)c1=O	2.87
CC(C)CSc1nc2ccccc2[nH]1	13
CN(CCCNC(=O)c1cccn2c(=O)c3ccccc3nc12)Cc1ccccc1	-75.3
CCC(C)N1C(=O)CCC1C(=O)N1CCN(c2ccccc2F)CC1 (stereo not shown)	17
CCCCNC(=O)CCCn1c(=S)[nH]c2cc3c(cc2c1=O)OCO3	19.2
CN1CCN(C(c2ccc(C(F)(F)F)cc2)c2ccc3cccnc3c2O)CC1 (stereo not shown)	7.36
CC(=O)c1ccc(NC(=S)Nc2cccc(S(=O)(=O)Nc3c(C)n(C)n(-c4ccccc4)c3=O)c2)cc1	11.4
Cc1ccccc1N1CCN(S(=O)(=O)c2ccccc2)CC1	5.62
COc1ccc(CCNC(=O)c2cc3c(=O)n4ccccc4nc3n(CCN3CCOCC3)c2=N)cc1	-82
O=C(Nc1nc(-c2ccc3c(c2)OCCO3)cs1)C1CCCC1	8.23
CCCC(=O)Nc1nc2c(C)c(Cl)ccc2s1	6.64
O=C(CSc1ccccc1)Nc1ccc2c(c1)OCCO2	8.08
CC(C)Oc1cccc(C(=O)C2CCCN(C(=O)CCc3cnn(C)c3)C2)c1 (stereo not shown)	10.7
N#Cc1ccc(OCC(O)CN2CCN(c3ncc(C(F)(F)F)cc3Cl)CC2)cc1 (stereo not shown)	-81.4

SMILES	hERG current change (%, negative = inhibition) at 1uM [%]
O=C(c1ccc(Cl)cc1)C1CCCN(C2CCSCC2)C1 (stereo not shown)	-63.4
COc1cccc2c1OCC/C2=N\NC(=O)COc1ccccc1C	-13.9
NC(=O)CSc1n[nH]c(=O)n1CCc1ccccc1	10.4
CCCCCn1c2c(c(=N)c3ccccc31)CCC2.I	-61.5
CC1CCC(NC(=O)Cn2c3c(c(-c4ccccc4Cl)cc2=O)CCC3)CC1 (stereo not shown)	9.99
Cc1ccc(-c2nn3c(C)nnc3s2)cc1NC(=O)COc1ccc(Cl)cc1	-74.3
Cc1ccc(NC(=O)/C=C/c2ccc([N+](=O)[O-])s2)c(C)c1	10.5
Cc1ccc(C(=O)N2NC(c3ccc(F)cc3)C3C(=O)N(c4ccc(C)c(C)c4)C(=O)C32)cc1 (stereo not shown)	10.6
Cc1ccc(S(=O)(=O)N2CCN(C(=O)CN3CCCSc4ccccc43)CC2)cc1	3.85
CC(C)Cc1cc(CN2CCCC(CO)(Cc3cccc(Cl)c3)C2)[nH]n1 (stereo not shown)	-14.7
Cc1ccc(S(=O)(=O)N2CCOCC2)cc1C(=O)N1CCC(Cc2ccccc2)CC1	11.2
COc1ccccc1CNC(=O)CN1CCC(n2cnc3cc(F)ccc32)CC1	-59.1
COc1ccc(CC(=O)NCC2CCCN(Cc3ccc(F)cc3F)C2)cc1 (stereo not shown)	8.71
CCn1c(SCC(=O)c2ccc3c(c2)OCCO3)nnc1C(C)C	7.74
CN1C2C=C(N(CCc3ccccc3)C(=O)c3ccc(Cl)cc3)CC1CC2.Cl (stereo not shown)	-19.7
COc1cc(NC(=O)CN2CCN(Cc3ccc4c(c3)OCO4)CC2)cc(OC)c1.O=C(O)C(=O)O	-9.16
COc1ccc(Nc2c3c(nc4ccccc24)CCC3)cc1.Cl	-14.5
COc1ccc(N2CCN(C(C)C(=O)N(C)Cc3ccccc3)CC2)cc1 (stereo not shown)	-10
COc1cccc(-c2nc3n(n2)C(c2cccs2)C(C(=O)Nc2cccnc2)=C(C)N3)c1 (stereo not shown)	-51.2
Cc1[nH]nc2c1C(C(C)c1ccccc1)C(C#N)=C(N)O2 (stereo not shown)	7.79
O=C(/C=C/c1ccccc1)N1CCN(c2ccccn2)CC1	-3.17
Cc1[nH]n(-c2ccc([N+](=O)[O-])cc2)c(=O)c1C=NCCN1CCN(C(=O)C(C)C)CC1	-19.5

SMILES	hERG current change (%, negative = inhibition) at 1uM [%]
Cc1nc2c(C(=O)N3CCCC3)cnn2c(C)c1Cc1c(F)cccc1Cl	-11.4
OC1CCCN(CC(O)COc2ccc(-c3ccccc3)cc2)C1 (stereo not shown)	-0.151
N#Cc1ccccc1CSc1ccc(-c2nc3ccccc3[nH]2)cn1	16.2
O=C(CN1CCN(c2ccc(F)cc2)CC1)Nc1ccc(-n2cnnn2)cc1	8.42
COC(=O)[C@@H](NC(=O)c1ccccc1)[C@@H](C)O	5.85
O=C(NNc1c(Cl)cccc1Cl)C1CCC1	13.3
CCOc1ccc(C(C)NC(=O)Cc2ccccc2)cc1OCC (stereo not shown)	10.8
CCOCCCNC(=O)c1cn(C)c(=O)c2cc(OC)c(OC)cc12	9.51
COc1cccc(C(=O)Nc2cccc(-c3nc4ncccc4o3)c2C)c1	12.6
COc1ccc(OC)c(NC(=O)CSc2nnc(CNC(=O)COc3ccc(Cl)cc3)o2)c1	2.4
COc1ccccc1N1CCN(CCCCOc2ccc(F)cc2)CC1.Cl	-71.5
O=C(CCC(=O)N1CCOc2ccc(Cl)cc21)NCCCN1CCC(Cc2ccccc2)CC1	-64.7
COc1ccc(CCN(C)C2CCCN(S(C)(=O)=O)C2)cc1OC (stereo not shown)	6.5
Cc1ccccc1N1CCN(C2CCCN(C(=O)c3ccc(Cl)s3)C2)CC1 (stereo not shown)	1.61
c1cc2c3c(cccc3c1)C(N1CCCCC1)=N2	-44.8
O=C(c1ccc(-c2ccc([N+](=O)[O-])cc2)o1)N1CCCCCCC1	-6.48
Cc1ccccc1-c1nc2ccc(Cl)cc2c(=O)n1O	15.4
CN(CC(=O)Nc1ccccc1Cl)C(=O)COC(=O)c1nc(Cl)c(Cl)c(Cl)c1Cl	9.88
Cc1ccc2cc(CNCCc3ccccc3C)c(=O)[nH]c2c1	-42.9
CCN1CCN(c2ccc(S(=O)(=O)N3CCCCC3)cc2NC(=O)/C=C/c2ccc([N+](=O)[O-])cc2)CC1	6.53
CCOC(=O)c1c(CN(CC)CC)oc2ccc(OC)cc12	-25.8
COc1cc(OC)c(NC(=S)NCc2ccc(F)cc2)cc1Cl	8.5
